Data as given in PubChem BioAssay (EPA / NIEHS).
Several values for one entry are separate records, joined by “and”; a condition that tells them apart may be missing. Equal values may be shown once. Results filed as inconclusive are left out. Some structures have more than one record in an assay (separate samples or runs), and their calls can disagree. Activity calls are given as the source filed them. The calls were made as follows: active = hit-call score of the fitted dose curve at least 0.9, where 1 is the maximum; inconclusive = response in the unintended direction; inactive = score below 0.9.

Test: Tanguay_ZF_120hpf_PFIN_legacy: (Legacy) Oregon State University Tanguay Lab 120 Hour Post-fertilization zebrafish Assay for Pectoral Fin Malformation (AID 2283648);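 also: each larva judged yes or no for fin defect by brightfield with dead larvae skipped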
Procedure: Tanguay_ZF_120hpf_legacy is a whole embryo, multiplexed endpoint assay using zebrafish larvae exposed for 120 hours post fertilization on a 96-well plate.Tanguay_ZF_120hpf_PFIN_legacy is one of one assay component(s) measured or calculated from the Tanguay_ZF_120hpf_legacy assay. It is designed to make measurements of zebrafish development as detected with brightfield microscopy of developing zebrafish embryos.Data from the assay component Tanguay_ZF_120hpf_PFIN_legacy was analyzed into 1 assay endpoints. This assay endpoint, Tanguay_ZF_120hpf_PFIN_legacy, was analyzed in the positive analysis fitting direction relative to DMSO as the negative control and baseline of activity. Using a type of morphology reporter, gain-of-signal activity can be used to understand changes in developmentals as they relate to the whole embryo. To generalize the intended target to other relatable targets, this assay endpoint is annotated to the zebrafish development intended target family, where the subfamily is pectoral fin morphogenesis.
Zebrafish husbandry: Tropical 5D wild-type adult zebrafish were housed in at an approximate density of 1000 per 100 gallon tank at the Sinnhuber Aquatic Research Laboratory, Oregon State University, Corvallis, OR. Each tank was kept at standard laboratory conditions of 28C on a 14-h light/10-h dark photoperiod in fish water consisting of reverse osmosis water supplemented with a commercially available salt (Instant Ocean). Spawning funnels were placed into the tanks the night prior, and embryos were collected and staged. To increase bioavailability, the chorion was enzymatically removed using pronase (63.6mg/ml, >/= 3.5U/mg, Sigma-Aldrich: P5147) at 4 hours post fertilization (hpf) using a custom automated dechorionator.Chemical exposures: Six hpf dechorionated embryos were placed 1 embryo per well in a 96-well plate prefilled with 90 ul of EM using automated embryo placement systems (AEPS). Ten microliters of each row of dilution plate 2 was added to 2 exposure plates. The final DMSO concentration used was 0.64% (vol/vol). Thirty-two embryos were also exposed to 5uM trimethyltin chloride (positive control). Plates were sealed to prevent evaporation and foil covered to reduce light exposure and kept in a 28C incubator. Embryos were statically exposed until 120 hpf. At 24 hpf, embryos were assessed for photomotor response using a custom photomotor response analysis tool (PRAT) and for developmental toxicity endpoints (MO24: mortality at 24 hpf, DP: developmental progression, SM: spontaneous movement, and NC: notochord distortion). At 120 hpf, locomotor activity was measured using Viewpoint Zebralab and assessed for 18 endpoints. Zebrafish acquisition and analysis program (ZAAP), a custom program designed to inventory, acquire, and manage zebrafish data, was used to collect developmental endpoints as either present or absent (i.e., binary responses were recorded). If mortality occurred for an embryo (at either 24 or 120 hpf), the non-mortality endpoints were not measured.

SMILES	outcome	AC50
N#CSCSc1nc2ccccc2s1	inactive	–
Oc1ccc(C(c2ccc(O)cc2)C(Cl)(Cl)Cl)cc1	inactive	–
C[C@]12CC[C@@H]3c4ccc(O)cc4C[C@@H](CCCCCCCCCS(=O)CCCC(F)(F)C(F)(F)F)[C@H]3[C@@H]1CC[C@@H]2O (stereo not given in full)	inactive	–
CC(=O)[C@H]1CC[C@H]2[C@@H]3CCC4=CC(=O)CC[C@]4(C)[C@H]3CC[C@]12C	inactive	–
CC(C)(c1ccc(O)cc1)c1ccc(O)cc1	inactive	29.8 µM (active) and 37.2 µM (active)
CC(C)CCCCCCc1ccc(O)cc1	inactive	–
CSC(=O)c1cccc2nnsc12	inactive	–
c1ccc2[nH]c(-c3cscn3)nc2c1	inactive	–
O=C(Nc1ccc([N+](=O)[O-])cc1Cl)c1cc(Cl)ccc1O	inactive	–
CCOC(=O)C(C)Oc1ccc(Oc2nc3ccc(Cl)cc3o2)cc1 (stereo not given)	inactive	–
CCCCOC(=O)C(C)Oc1ccc(Oc2ccc(C(F)(F)F)cn2)cc1 (stereo not given)	inactive	–
CCNc1nc(N)nc(Cl)n1	inactive	–
CC(=O)S[C@@H]1CC2=CC(=O)CC[C@]2(C)[C@H]2CC[C@@]3(C)[C@@H](CC[C@@]34CCC(=O)O4)[C@H]12	inactive	–
COc1c(Cl)ccc(Cl)c1C(=O)O	inactive	–
CCCCC(CC)CN1C(=O)C2C3C=CC(C3)C2C1=O (stereo not given)	inactive	–
CCCCOC(=O)[C@@H](C)Oc1ccc(Oc2ccc(C(F)(F)F)cn2)cc1	inactive	–
CCCN(CCC)c1c([N+](=O)[O-])cc(C(F)(F)F)c(N)c1[N+](=O)[O-]	inactive	–
O=C(O)C1(C(=O)Nc2ccc(Cl)cc2Cl)CC1	inactive	–
CCOC(=O)COc1cc(-n2ncc(C(F)(F)F)c(C)c2=O)c(F)cc1Cl	inactive	–
CCOC(=O)c1ccc(O)cc1	inactive	–

SMILES	outcome	AC50
CCSC(=O)N(CC(C)C)CC(C)C	inactive	–
O=C(O)c1ccccc1	inactive	–
CCC(C)OC(=O)N1CCCCC1CCO (stereo not given)	inactive	–
Cc1nn(C)c(Oc2ccccc2)c1C=NOCc1ccc(C(=O)OC(C)(C)C)cc1	inactive	–
c1ccc(Nc2ccccc2)cc1	inactive	–
CCN(CC)C(=O)c1cccc(C)c1	inactive	–
CCCOC(=O)NCCCN(C)C	inactive	–
S=C([S-])NCCNC(=S)[S-].[Mn+2]	inactive	–
CCCCOCCOCCOCc1cc2c(cc1CCC)OCO2	inactive	–
COC(=O)c1ccc(I)cc1S(=O)(=O)NC(=O)Nc1nc(C)nc(OC)n1	inactive	–
O=C(c1ccc(O)cc1O)c1ccc(O)cc1O	inactive	–
CCOC(=O)C(C)Oc1ccc(Oc2cnc3cc(Cl)ccc3n2)cc1 (stereo not given)	inactive	–
CCCCCOC(=O)COc1cc(N2C(=O)C3=C(CCCC3)C2=O)c(F)cc1Cl	inactive	–
C=CCOC(Cn1ccnc1)c1ccc(Cl)cc1Cl (stereo not given)	inactive	–
CN(C)C(=O)Nc1ccc(Cl)c(Cl)c1	inactive	–
CCCOC(=O)c1ccc(C(=O)OCCC)nc1	inactive	–
S=C(S)NCCNC(=S)S.[Mn+2].[S-]C([S-])=NCCN=C([S-])[S-].[Zn+2]	inactive	–
COC(=O)CSc1cc(N=c2sc(=O)n3n2CCCC3)c(F)cc1Cl	inactive	–
COCCO	inactive	–
